In all, about 59,000 compounds went through this assay and about 6,500 (11%) were called active. Inconclusive results (about 15%) are left out. Rule as the data show it: active = max dye-equivalent concentration above about 10 nM; inconclusive = mostly about 1.1 nM to 9.6 nM; inactive = weaker than that. Many of the other results were omitted from the sample, so actives are more common in it than they were.
Assay: qHTS Assay for Spectroscopic Profiling in A350 Spectral Region
Details: Compound autofluorescence, 340/450 nm, Alexa 350 dye-equivalents; active compounds read high

Max dye-equivalent concentration, inactive:
CCN(Cc1ccncc1)C(=O)c1cccc(S(=O)(=O)N2CCOCC2)c1
Cc1ccc(C(c2nnnn2C(C)(C)C)N2CCc3ccccc3C2)cc1 (stereo not given)
Cc1ccccc1CN1CCN(C(=O)c2cccc(F)c2)CC1
Cc1cc(C)c2[nH]c(=O)c(C(c3nnnn3Cc3ccc4c(c3)OCO4)N3CCCC3)cc2c1 (stereo not given)
CCOc1cc(C)c(Cl)cc1S(=O)(=O)n1nnc2ccccc21
Cn1c(=O)c2c(nc(SCC(=O)Nc3ccccc3N3CCCCC3)n2C)n(C)c1=O
COc1ccc(OC)c(C(c2nnnn2C(C)(C)C)N2CCc3ccccc3C2)c1 (stereo not given)
CC1(C)CC(=O)c2sc(N)nc2C1
CN1CCN(CC(=O)C23CC4CC(CC(C4)C2)C3)CC1
CCCCN(CC)CCCNC(=O)CS(=O)(=O)Cc1nc(-c2cccc(OC)c2)oc1C
c1ccc(CCn2nnnc2CN2CCN(C3CCCC3)CC2)cc1
CCOC(=O)c1sc(NC(=O)CSc2nnc(-c3ccco3)o2)c(C(=O)OCC)c1C
O=C1[C@@H]2C(Cc3ccc(O)cc3)NC3(C(=O)Nc4ccc(F)cc43)[C@@H]2C(=O)N1c1ccc(F)cc1 (stereo not given in full)
COc1ccc(-c2nnn(CC(=O)N(CCO)C(C(=O)NC3CCCC3)c3ccc(F)cc3)n2)cc1 (stereo not given)
O=C(CSc1nc(-c2ccco2)cc(C(F)(F)F)n1)N1CCc2ccccc2C1
COC(=O)[C@@H]1[C@H]2C[C@H]3c4[nH]c5cc(OC)ccc5c4CCN3C[C@@H]2C[C@@H](OC(=O)c2cc(OC)c(OC)c(OC)c2)[C@@H]1OC
COc1ccc(Cn2c(=O)sc3ccccc32)cc1OC
CCC(CC)C(=O)Nc1cccc(C(=O)N2CCCC2)c1
Cc1ccc(C(c2nnnn2CS(=O)(=O)c2ccc(C)cc2)N2CCC(C(N)=O)CC2)cc1 (stereo not given)
COCCCNC(=O)c1ccc2c(c1)ncn2-c1ccccc1OC
CSCCC(NC(N)=O)C(=O)N(C)CC(=O)Nc1ccc(C)cc1 (stereo not given)
Cn1c(=O)c2c(nc(OCc3cccnc3)n2Cc2ccccc2)n(C)c1=O
Nc1nc(N)c2[nH]c(CNc3ccc(C(=O)O)cc3)nc2n1
CC1Cc2cc(/C(O)=C3\C(=O)C(=O)N(CCN4CCOCC4)C3c3ccccc3F)ccc2O1 (stereo not given)
CC(=O)OCc1cc(=O)n(C)c(=O)n1C
CCOC(=O)c1c(-n2cnnn2)sc(C)c1C
CCOC(=O)c1c(C)[nH]c(C(=O)COc2ccc3c(c2)OCO3)c1C
COc1ccc(-c2nc(SCC(=O)N3CCOCC3)n[nH]2)cc1
COc1ccc(N(C(=O)c2cccnc2)S(=O)(=O)c2ccc3c(c2)n(C)c(=O)n3C)cc1
O=C(NCCCCO)C(F)(F)C(F)(F)C(F)(F)C(=O)NCCCCO
CCOc1ccccc1Oc1cn[nH]c1-c1ccc(OC)cc1O
CC(C)C(=O)N1CCN(CCN=CC2=C(O)CC(c3ccco3)CC2=O)CC1 (stereo not given)
COc1ccccc1CNc1ncncc1-c1cccnc1
CN(C(=O)COc1nnc(-c2cccs2)c(-c2cccs2)n1)c1ccccc1
Cc1onc(-c2ccccc2Cl)c1C(=O)NCCn1ccc2ccccc21
CNC(=O)c1nnn(-c2ccccc2)c1C(=O)NC
CCN(CC)C(=O)CSc1nnc(-c2cccc(OC)c2)o1
CN(C(=O)c1ccno1)c1nnc(-c2cccnc2)s1
COC(=O)Cn1cc(C(=O)c2cccs2)c2ccccc21
Cc1ccc(C(=O)Nc2ccccc2C(=O)NC2CCCCC2)cc1S(=O)(=O)N1CCOCC1
CCN(CC)c1ccc(C(=O)OCC(=O)c2ccco2)cc1
Cc1nc2nc(COc3ccccc3)[nH]n2c(=O)c1Cc1ccccc1
CCOC(=O)N1CCN(CC(=O)n2c(C)c(C)c3ccccc32)CC1
COc1ccc(N2C(=O)CC(N3CCC(C(N)=O)CC3)C2=O)cc1 (stereo not given)
CC(C)(C)c1csc(NC2=NS(=O)(=O)c3ccccc32)n1
N=c1c2c3c(sc2ncn1CCCN1CCOCC1)CCCCC3
COC(=O)c1ccc(Oc2nc(Nc3ccc(F)cc3)nc(N3CCCC3)n2)cc1
CN(C(=O)COc1ccccc1)c1nnc(-c2ccncc2)s1
Cn1nnc2cc(C(=O)NCCC3=CCCCC3)ccc21
COc1ccccc1N1CCN(C(=O)CSc2nnc(-c3ccoc3C)o2)CC1
Cc1cc(C)n(C(=O)c2ccc(S(=O)(=O)N3CCCC3)cc2)n1
Cc1nc(N2CCN(c3ncccn3)CC2)c2oc3ccccc3c2n1
CCn1cc(C(=O)NCc2ccc(OC)cc2OC)c(=O)c2ccc(C)nc21
CC1CCN(Cc2nc3c(c(=O)n(C)c(=O)n3C)n2CCc2ccccc2)CC1
Cc1ccc(-n2ncc3c(N4CCN(c5ccc(F)cc5)CC4)ncnc32)c(C)c1
Cc1nnc(SCC(N)=O)n1CC1CCCO1 (stereo not given)
O=C(c1ccncc1)N1CCC2(CCCN(C(c3ccccc3)c3ccccc3)C2)CC1

Max dye-equivalent concentration, active:
Cn1c(=O)c(-c2ccccc2)nc2cnc(N3CCNCC3)nc21 320 nM
COc1ccc(CSc2nc(N3CCOCC3)c3c(c2C#N)CC(C)(C)OC3)cc1 34 nM
Cc1c(NC(=O)c2coc(=O)c(Br)c2)c(=O)n(-c2ccccc2)n1C 220 nM
Cn1c(=O)cc(SCC(=O)N2CCCC2)c2cc(Cl)ccc21 12 nM
CN(c1nc2ccccc2n2c(-c3ccco3)nnc12)S(=O)(=O)c1ccccc1 39 nM
CCOC(=O)N1CCN(C(=O)c2cc3c(ccc4ccccc43)oc2=O)CC1 1700 nM
COC(=O)c1ccc(C2C3=C(Nc4nnnn42)c2ccccc2OC3)cc1 (stereo not given) 74 nM
CCCCn1c(SCC(=O)NCC2CCCO2)nc2ccc(N3CCOCC3)cc2c1=O (stereo not given) 71 nM
O=c1c(-c2ccc(F)cc2)nc2cnc(N3CCOCC3)nc2n1-c1ccccc1 29 nM
COc1ccc(CCN2C(=O)c3[nH]nc(-c4ccccc4O)c3C2c2ccc(C)cc2)cc1OC (stereo not given) 140 nM
CCNCc1cc2cc(C)ccc2[nH]c1=O 53 nM
O=C1CC(c2cccc(Br)c2)C2=C(CCCC2=O)N1 (stereo not given) 44 nM
COC(=O)c1c(NC(=O)c2cccs2)sc2c1CCCC2 65 nM

From PubChem BioAssay AID590 (National Center for Advancing Translational Sciences (NCATS), 2007)
